In all, about 360,000 compounds went through this assay and about 3,900 (1.1%) were called active.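 How the source made its calls: active means mean replicate inhibition score of at least 50 and every replicate individually at or above 50; inconclusive means only one of the two criteria met; inactive means mean below 50 and not all replicates reaching 50.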 The entries come from a sample that favours actives as a whole.

A short description of the assay: inhibitors of HIV-1 Env-driven cell-cell fusion, primary screen, HeLa-JRFL effector, CEM21 target cells, luciferase (AID 651610).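 Further: 0% = plate neutral controls and 100% = maraviroc near 300 nM.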 As to conditions: stronger effect = higher value; at 16.7 µM unless noted.
As for `COc1ccc(NC(=O)Nc2ccc3c(c2)CC(=O)N([C@H](C)CO)C[C@H](C)[C@H](CN(C)S(=O)(=O)c2ccccc2)O3)cc1`, the inhibition (in general, the relative decrease from the control value, in per cent) is 59.1% (active). For `CNC(=O)C[C@@H]1CC[C@H]2[C@H](COc3ccc(NC(=O)c4cccc(OC)c4)cc3C(=O)N2C)O1` the value was -18.7% (inactive); for `COc1ccc(NC(=O)Nc2ccc3c(c2)C(=O)N([C@@H](C)CO)C[C@H](C)[C@H](CN(C)S(=O)(=O)c2ccccc2)OCCCC[C@@H](C)O3)cc1`, -1.8% (inactive). As for `CCN(C[C@H]1N[C@@](CC)(C(=O)OC)[C@H]2C(=O)N(Cc3ccccc3)C(=O)[C@@H]12)S(=O)(=O)c1ccc(C(F)(F)F)cc1`, the inhibition was 99.4% [at 12.3 µM] (active). Consider `CO[C@@H]1CN(C)C(=O)c2cc(NC(=O)C3CCOCC3)ccc2OC[C@H](C)N(C)C[C@H]1C`, for which the inhibition is 0.584% (inactive).

As to `CN(C)[C@@H]1C(=O)C(C(N)=O)=C(O)[C@@]2(O)C(=O)C3=C(O)c4c(O)ccc(Cl)c4[C@@H](O)[C@H]3C[C@@H]12`, the inhibition is 71.9% [at 12.3 µM] (active). For `COc1ccc(CNc2nccs2)cc1` the value was -9.44% [at 12.3 µM] (inactive); for `CCOc1ccc(NC(=O)CC2C(=O)N(c3ccccc3)C(=O)N2CCOC)cc1` (stereo unspecified), -3.16% [at 12.3 µM] (inactive); for `C[C@H](CO)N1C[C@H](C)[C@H](CN(C)CC2CCCCC2)Oc2c(NC(=O)c3cnccn3)cccc2C1=O`, -9.66% (inactive).

As to `O=C(C[C@H]1CC[C@H](NS(=O)(=O)c2ccccc2)[C@H](CO)O1)NCc1ccncn1`, the inhibition is 2.23% (inactive).

Consider `Cc1ccc(S(=O)(=O)Nc2cccc3c2O[C@@H](CN(C)C(=O)Nc2ccccc2)[C@H](C)CN([C@@H](C)CO)C3=O)cc1`, for which the inhibition is 8.55% (inactive).

On to `CCN(C(=O)CN1C(=O)/C(=C/c2ccc(F)cc2)SC1=S)C1CCS(=O)(=O)C1` (stereo unspecified), for which the inhibition was -11.4% [at 12.3 µM] (inactive). Consider `COc1cccc(CNc2nc(NCc3ccccc3OC)nc3ccsc23)c1`, for which the inhibition was 72.3% [at 12.3 µM] (active). Regarding `NC(=O)CSc1nnc(NC(=O)c2ccc(Br)o2)s1`, the inhibition is -7.67% [at 12.3 µM] (inactive). Consider `COC(=O)[C@H](CC(C)C)NS(=O)(=O)c1c(F)cccc1F`, for which the inhibition was -17.9% [at 12.3 µM] (inactive). For `Cc1nn(Cc2ccc(Cl)c(Cl)c2)c(C)c1NC(=O)c1cc(C2CC2)on1` the value was -1.78% [at 12.3 µM] (inactive); for `O=C1[C@H]2[C@@H](c3ccc(F)cc3)N3C(=O)N(c4ccc(C(F)(F)F)cc4)C(=O)[C@@]3(Cc3ccccc3)[C@H]2C(=O)N1C1CCCCC1`, 79% [at 12.3 µM] (active); for `COc1cccc(S(=O)(=O)N(C)C[C@@H]2Oc3ncc(-c4cccc(C(=O)N(C)C)c4)cc3C(=O)N([C@H](C)CO)C[C@H]2C)c1`, 3.38% (inactive). The figure for `CCCCNc1cccc2c1S(=O)(=O)N[C@@H](C)CO2` is -0.896% [at 12.3 µM] (inactive).

As to `CCCN(C)C[C@H]1OCCCC[C@@H](C)Oc2ccc(N(C)C)cc2C(=O)N([C@H](C)CO)C[C@@H]1C`, the inhibition was 0.797% (inactive). For the compound `C[C@@H]1CN([C@H](C)CO)C(=O)Cc2cc(NC(=O)Cc3ccccc3)ccc2O[C@H]1CN(C)S(=O)(=O)c1cccs1`, the inhibition was 25.8% (inactive). With `O=C(COc1ccccc1Cl)N1N=C(c2cccs2)CC1c1ccco1` (stereo unspecified), the inhibition was -7.8% [at 12.3 µM] (inactive).

Turning to `C[C@@H]1CCCCO[C@@H](CN(C)CC2CC2)[C@@H](C)CN([C@H](C)CO)C(=O)c2cc(NC(=O)C3CCCCC3)ccc2O1`, the inhibition is 19.6% (inactive).

`C[C@@H]1CCCCO[C@H](CN(C)Cc2ccccc2)[C@@H](C)CN([C@H](C)CO)C(=O)c2cc(NS(C)(=O)=O)ccc2O1`: the inhibition is -1.64% (inactive). For `CCOC1=C2[C@@H](CN(S(=O)(=O)c3ccc(C)cc3)[C@H]2c2ccccc2F)[C@H]2C(=O)N(Cc3ccccc3)C(=O)[C@H]2C1` the value was 12.3% [at 12.3 µM] (inactive); for `O=C(C[C@H]1C[C@H]2c3cc(NC(=O)c4ccc5c(c4)OCO5)ccc3O[C@H]2[C@@H](CO)O1)NCc1cccc(F)c1`, -9.68% (inactive); for `Cc1ccccc1-c1cnc2c(c1)C(=O)N([C@H](C)CO)C[C@H](C)[C@@H](CN(C)C(=O)c1ccccc1)O2`, -8.15% (inactive). The figure for `COc1ccc2c3c(n(C)c2c1)[C@H](CO)N(C(=O)NC(C)C)CC31CCN(C(=O)NC(C)C)CC1` is 25.2% (inactive); for `c1ccc(Cc2c(-c3ccco3)nc3c4ccccc4ccn23)cc1` it is 65.9% [at 12.3 µM] (active). The figure for `COc1cccc2c1C(=O)c1c(O)c3c(c(O)c1C2=O)CC(O)(C(C)=NNC(=O)c1ccc(Cl)c(Cl)c1)CC3OC1CC(N)C(O)C(C)O1` (stereo unspecified) is 86% [at 12.3 µM] (active); for `O=C(NNC(=O)c1ccc(-c2ccccc2)cc1)Nc1ccccc1` it is 17% [at 12.3 µM] (inactive).

In the case of `CC1CCN(C(=O)c2ccc3c(c2)NC(=O)CN3)CC1`, the inhibition is 1.27% [at 12.3 µM] (inactive). The figure for `O=C(O)c1cc([N+](=O)[O-])c(Nc2cccc3ccccc23)c([N+](=O)[O-])c1` is 1.53% [at 12.3 µM] (inactive); for `COc1ccccc1S(=O)(=O)Nc1ccc2c(c1)C(=O)N(C)C[C@H](OC)[C@H](C)CN[C@H](C)CO2` it is -20.4% (inactive). For `CCC(=O)N[C@H]1CC[C@@H](CC(=O)NCc2cc(F)cc(F)c2)O[C@@H]1CO` the value was -5.23% (inactive); for `COc1ccc(Cl)cc1NC(=O)CN(C)C(=O)c1cc2ccccc2cc1OC`, 26.5% [at 12.3 µM] (inactive).

Consider `NC(c1csc(NC(=O)Nc2cccc(C(F)(F)F)c2)n1)C1CCCCC1` (stereo unspecified), for which the inhibition was 61% [at 12.3 µM] (active).

With `CCC(C)c1ccccc1N1CC(C(=O)N2CCN(S(=O)(=O)c3ccc(F)cc3)CC2)CC1=O` (stereo unspecified), the inhibition was 18.5% [at 12.3 µM] (inactive). The figure for `Cc1cc(C(=O)N2CCC(C(=O)O)CC2)c(C(F)(F)F)o1` is 87.5% [at 12.3 µM] (active). `CO[C@@H]1CN(C)C(=O)c2ccc(NC(=O)c3cccc(Oc4ccccc4)c3)cc2OC[C@H](C)NC[C@@H]1C`: the inhibition is 12.8% (inactive).

Turning to `C[C@H](CO)N1C[C@H](C)[C@@H](CN(C)Cc2ccc3c(c2)OCO3)Oc2c(cccc2N(C)C)C1=O`, the inhibition was -26.8% (inactive). For `O=C(CCN1CCCCC1)N[C@@H]1C=C[C@@H](CC(=O)N2CCC(Cc3ccccc3)CC2)O[C@H]1CO` the value was 3.09% (inactive); for `CN1CCN(C(=O)C[C@H]2CC[C@@H](NC(=O)c3ccc4c(c3)OCO4)[C@H](CO)O2)CC1`, -2.25% (inactive); for `N#C[C@@H]1[C@@H](c2ccc(-c3ccccc3F)cc2)[C@@H](CO)N1C(=O)C1CC1`, -18.6% (inactive).

For `Cc1ccc(-n2c(N)c(C(=O)N3CCOCC3)sc2=S)c(C)c1`, the inhibition is 24.4% [at 12.3 µM] (inactive). For the compound `O=C(C[C@@H]1CC[C@H](NC(=O)Nc2cc(F)ccc2F)[C@H](CO)O1)NCc1ccncn1`, the inhibition was 1.2% (inactive). Consider `C[C@H](CO)N1C[C@H](C)[C@@H](CN(C)CC2CC2)Oc2ccc(NC(=O)Nc3ccccc3)cc2CC1=O`, for which the inhibition was -2.58% (inactive). For `C[C@H]1CN([C@@H](C)CO)S(=O)(=O)c2ccc(Br)cc2O[C@H]1CN(C)Cc1ccccn1` the value was 16.3% (inactive). On to `CN1CC(c2ccccc2)C2(COc3ccccc3C2=O)C12C(=O)Nc1ccccc12` (stereo unspecified), for which the inhibition is 108% [at 12.3 µM] (active). The figure for `COC(=O)[C@]12C[C@H](CC(=O)NCCC(C)C)C(=O)N(CCc3ccc(OC)c(OC)c3)C1=C[C@H](C(C)(C)C)O[C@@H]2C` is 14.5% [at 12.3 µM] (inactive); for `C[C@H]1CN([C@@H](C)CO)C(=O)Cc2cc(NC(=O)C3CC3)ccc2O[C@@H]1CN(C)C(=O)NC1CCCCC1` it is 2.31% (inactive); for `C[C@H]1CN([C@@H](C)CO)C(=O)c2cc(-c3cccnc3)cnc2O[C@@H]1CN(C)C(=O)C1CC1` it is 1.19% (inactive). Take `Cc1ccc(O)c(-c2cc(C(=O)NCc3ccccc3)[nH]n2)c1`: the inhibition is -126% [at 12.3 µM] (inactive). Consider `COc1ccc(S(=O)(=O)N(C)C[C@H]2Oc3ccc(NC(=O)Nc4ccccc4)cc3CC(=O)N([C@H](C)CO)C[C@@H]2C)cc1`, for which the inhibition is -2.93% (inactive). For `CO[C@H]1CN(C)C(=O)c2cc(NS(=O)(=O)c3ccccc3)ccc2OC[C@H](C)N(C(=O)NC(C)C)C[C@@H]1C` the value was -19% (inactive); for `C[C@H](CO)N1C[C@H](C)[C@H](CN(C)C(=O)c2ccncc2)OCc2ccccc2-c2c(n(C)c3ccccc23)C1=O`, 59.8% (active); for `COc1ccc(NC(=O)N(C)C[C@@H]2Oc3ccc(NC(=O)CCN4CCOCC4)cc3C(=O)N([C@@H](C)CO)C[C@H]2C)cc1`, -19.9% (inactive). The figure for `C[C@H]1CN([C@@H](C)CO)C(=O)c2ccccc2-c2ccccc2CO[C@H]1CN(C)S(=O)(=O)c1cccc(C#N)c1` is 56.8% (active). The figure for `CO[C@H]1CN(C)C(=O)c2ccc(NC(=O)C3CC3)cc2OC[C@@H](C)N(C(=O)c2ccccn2)C[C@@H]1C` is 3.53% (inactive). As for `Cc1ccc(-c2noc(CSc3nnc(-c4cccs4)n3C)n2)cc1`, the inhibition was 19.8% [at 12.3 µM] (inactive). The figure for `COc1ccc(CNC(=O)C2(CC3CC(c4ccccc4)=NO3)CCN(C(=O)c3cccc(O)c3)CC2)cc1` (stereo unspecified) is 65.8% [at 12.3 µM] (active).

For the origin of these results see PubChem BioAssay AID651610 (Broad Institute, 2012).
